About 79,000 compounds went through this panel and 15% of them were active in at least one assay; those are over-represented in the sample as a whole. A number with no mark means an inactive call. Active and inactive are the calls of the source. Rule as the data show it: active = growth inhibition above about 70%; inactive = the rest.
What was measured:
[1] = NCI Yeast Anticancer Drug Screen. Data for the rad50 strain (AID 155);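 also: 0% = growth of vehicle-only cultures of the same strain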; details: S. cerevisiae rad50 strain growth inhibition, active compounds read high
Outline: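 Yeast carrying a defined DNA repair defect were exposed to test compounds, and growth was compared with vehicle-treated controls to give percent inhibition.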

[2] = NCI Yeast Anticancer Drug Screen. Data for the mec2-1 strain (AID 157); details: S. cerevisiae mec2-1 strain, active compounds read high
Outline: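 Cells of the genetically defined mec2-1 yeast strain are incubated with test compound. Inhibition of growth is calculated against vehicle-treated controls.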

[3] = NCI Yeast Anticancer Drug Screen. Data for the sgs1 mgt1 strain (AID 161);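 also: 0% = growth of cultures given vehicle only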; details: S. cerevisiae sgs1 mgt1 strain, active compounds read high
Outline: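 Mutant yeast exposed to compound; growth scored against vehicle-only wells.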

[4] = NCI Yeast Anticancer Drug Screen. Data for the cln2 rad14 strain (AID 165);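 also: 0% = growth equal to vehicle treated cultures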; details: S. cerevisiae cln2 rad14 strain, active compounds read high
Outline: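 The screen exposed genetically defined yeast (cln2 rad14) to test compounds and scored growth inhibition relative to vehicle-treated controls.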

[5] = NCI Yeast Anticancer Drug Screen. Data for the bub3 strain (AID 167); details: S. cerevisiae bub3 mutant strain, active compounds read high
Outline: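 Compounds were applied to a genetically altered yeast strain carrying a cell-cycle control defect. Growth inhibition was scored against vehicle-treated controls.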

[6] = NCI Yeast Anticancer Drug Screen. Data for the mlh1 rad18 strain (AID 175); details: S. cerevisiae mlh1 rad18 strain growth inhibition, active compounds read high
Outline: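 Compound-treated yeast growth, normalised to vehicle controls. Strain bears defined DNA repair mutations.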

[7] = at 5.0 µM (retest, dose inferred, filed as 0.5)
[8] = at 50.0 µM (retest, dose inferred, filed as 5.0)

Row | SMILES | growth inhibition [1, 7] | growth inhibition [1, 8] | growth inhibition ([1]; at 50.0 µM) | growth inhibition [2, 7] | growth inhibition [2, 8] | growth inhibition ([2]; at 50.0 µM) | growth inhibition [3, 7] | growth inhibition [3, 8] | growth inhibition ([3]; at 50.0 µM) | growth inhibition [4, 7] | growth inhibition [4, 8] | growth inhibition ([4]; at 50.0 µM) | growth inhibition [5, 7] | growth inhibition [5, 8] | growth inhibition ([5]; at 50.0 µM) | growth inhibition [6, 7] | growth inhibition [6, 8] | growth inhibition ([6]; at 50.0 µM)
1 | CS/C([S-])=N/N=C(C)C.CS/C([S-])=N/N=C(C)C.[Ni+2] | 34% | 94% (active) | 93.8% (active) | 19% | 96% (active) | 57% | 28% | 97% (active) | 83.7% (active) | 11% | 89% (active) | -13.8% | 72% (active) | 96% (active) | 79.8% (active) | 72% (active) | 97% (active) | 74.8% (active)
2 | N.N.N.N.N.N#N.[Cl-].[Os+7] | 18% | 78% (active) | 55.5% | 17% | 87% (active) | 59.4% | 33% | 90% (active) | 60.9% | 14% | 45% | 57.4% | 30% | 91% (active) | 59.1% | 31% | 89% (active) | 74% (active)
3 | CCCCN1C(=O)C2C(C1=O)C1(Cl)C(Cl)=C(Cl)C2(Cl)C1(Cl)Cl (configuration not stated) | 17% | 98% (active) | 95.3% (active) | 17% | 99% (active) | 96% (active) | 11% | 98% (active) | 98.9% (active) | 13% | 98% (active) | 99% (active) | 3% | 98% (active) | 76.5% (active) | 21% | 98% (active) | 76.7% (active)
4 | C[CH2][Sn]([CH2]C)([O]C(C)=O)[O][Sn]([CH2]C)([CH2]C)[O]C(C)=O | 23% | 80% (active) | 64% | 24% | 91% (active) | 60.1% | 15% | 82% (active) | 84.8% (active) | 30% | 68% | 86.1% (active) | 21% | 78% (active) | 84.3% (active) | 26% | 86% (active) | 89.1% (active)
5 | O=c1c[n+](-c2ccc[nH+]c2)[nH]o1.[Cl][Hg][Cl] | 99% (active) | 99% (active) | 99.3% (active) | 100% (active) | 100% (active) | 99.5% (active) | 100% (active) | 100% (active) | 99.5% (active) | 99% (active) | 99% (active) | 99.3% (active) | 99% (active) | 99% (active) | 99.4% (active) | 99% (active) | 99% (active) | 99.2% (active)
6 | CC(C)COP(=O)(OCC(C)C)C(=O)Nc1ccc(Cl)cc1 | -1% | 80% (active) | 57.1% | -19% | 44% | 15.2% | 11% | 89% (active) | 24.9% | 9% | 49% | 22.6% | -2% | 58% | 25.1% | 2% | 79% (active) | 33.6%
7 | COc1ccc(C2N(Cc3ccc(N(CCCl)CCCl)cc3C)CCCN2Cc2ccc(N(CCCl)CCCl)cc2C)cc1 | 10% | 98% (active) | 97.1% (active) | -32% | 96% (active) | 99% (active) | 3% | 99% (active) | 99% (active) | 2% | 94% (active) | 75% (active) | 26% | 96% (active) | 98.3% (active) | 18% | 97% (active) | 98.5% (active)
8 | S=P(Nc1ccccc1)(Nc1ccccc1)Nc1ccccc1 | 21% | 94% (active) | 96.8% (active) | 18% | 94% (active) | 98% (active) | 12% | 95% (active) | 96.8% (active) | 7% | 94% (active) | 97.7% (active) | 19% | 92% (active) | 98.2% (active) | 23% | 94% (active) | 96.8% (active)
9 | CCOc1cc(/C=C/[N+](=O)[O-])ccc1O | -112% | 93% (active) | 77.2% (active) | -44% | 73% (active) | 65.8% | -46% | 95% (active) | 77.7% (active) | -52% | 75% (active) | 55% | -60% | 90% (active) | 43.4% | -93% | 94% (active) | 96.6% (active)

From PubChem BioAssay (NCI)
